Measured values published in PubChem BioAssay (NCI).
The panel holds about 83,000 compounds, 20% with a hit somewhere; the sample as a whole holds those more often.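 Cells were grown in 96-well plates and exposed to the test compound at a single concentration for 48 hours; results are reported as percent growth, with values below 10 considered active.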 A number with no mark means an inactive call. Active and inactive are the calls of the source.

Assays:
Assay in all cases: NCI-60 one-dose screen, 48 h (100 = growth as untreated, 0 = no growth, -100 = all killed)
Conditions in all cases: 10 µM unless noted
HCT-15 colon = tested on: HCT-15 colon
HT29 colon = tested on: HT29 colon
SNB-75 CNS = tested on: SNB-75 CNS
U251 CNS = tested on: U251 CNS
PC-3 prostate = tested on: PC-3 prostate
SK-MEL-5 melanoma = tested on: SK-MEL-5 melanoma
UACC-62 melanoma = tested on: UACC-62 melanoma
SK-MEL-28 melanoma = tested on: SK-MEL-28 melanoma
SK-MEL-2 melanoma = tested on: SK-MEL-2 melanoma
EKVX NSCLC = tested on: EKVX NSCLC
SN12C renal = tested on: SN12C renal
UO-31 renal = tested on: UO-31 renal
TK-10 renal = tested on: TK-10 renal
ACHN renal = tested on: ACHN renal
CAKI-1 renal = tested on: CAKI-1 renal
A498 renal = tested on: A498 renal
CCRF-CEM leukemia = tested on: CCRF-CEM leukemia
MOLT-4 leukemia = tested on: MOLT-4 leukemia
LOX IMVI melanoma = tested on: LOX IMVI melanoma

Row | SMILES | growth (HCT-15 colon) | growth (HT29 colon) | growth (SNB-75 CNS) | growth (U251 CNS) | growth (PC-3 prostate) | growth (SK-MEL-5 melanoma) | growth (UACC-62 melanoma) | growth (SK-MEL-28 melanoma) | growth (SK-MEL-2 melanoma) | growth (EKVX NSCLC) | growth (SN12C renal) | growth (UO-31 renal) | growth (TK-10 renal) | growth (ACHN renal) | growth (CAKI-1 renal) | growth (A498 renal) | growth (CCRF-CEM leukemia) | growth (MOLT-4 leukemia) | growth (LOX IMVI melanoma)
1 | CN(C)c1cccc2[nH]c(-c3[nH]ncc3Nc3ccnc(N)n3)nc12 | -17.1% (active) | 0.0531% (active) | -68.7% (active) | -50.1% (active) | 5.95% (active) | -98.9% (active) | -85.1% (active) | -57.3% (active) | -60.4% (active) | -17% (active) | -7.45% (active) | -9.8% (active) | -30.1% (active) | -1.92% (active) | -45.9% (active) | -79.4% (active) | 1.73% (active) | 1.65% (active) | 
2 | O=C1CCN2C(=O)Nc3ccccc3C2C1 (centres undefined) | 99% | 104% | 83.4% | 104% |  | 103% |  |  | 110% | 99.8% | 94.2% | 94.1% | 104% | 106% | 89.6% | 120% | 106% | 97.8% | 106%
3 | O=C(c1ccccc1)C(CN1CCOCC1)c1ccccc1 (centres undefined) | 1.74% (active) | -67% (active) | 51.8% | 19.3% | 48.7% | 44.5% | 22.4% | 68.6% | -8.58% (active) |  | 28.1% | 11.2% | 9.68% (active) | 6.83% (active) |  | 93% | 4.53% (active) | 19.2% | -34.7% (active)
4 | c1ccc(-c2nc(Nc3ccc(-c4nc5ccccc5[nH]4)cc3)nc(N3CCOCC3)n2)cc1 | -68.9% (active) | -59.9% (active) | -89.6% (active) | -67.5% (active) | -35.5% (active) | -95.4% (active) |  | -82.9% (active) | -52.7% (active) | -66.9% (active) | -62.8% (active) |  | -58.1% (active) | -58.9% (active) | -89.4% (active) | -83.4% (active) | -15.7% (active) | -37.8% (active) | -89% (active)
5 | COc1ccc(C2(Cl)c3ccccc3N(c3ccccc3)c3ccccc32)cc1 | 8.52% (active) | 3.7% (active) | 3.72% (active) | -87.5% (active) | -24.4% (active) |  |  | -74.7% (active) | -39.9% (active) | 0.119% (active) | -1.51% (active) | 7.46% (active) | 8.72% (active) | 4.85% (active) | 7.42% (active) |  | 20.6% | 12.7% | -84.3% (active)
6 | C/C(=N\Nc1ccc2ccccc2n1)c1ccccn1 | 22.6% | -2.94% (active) | 35.3% | 4.2% (active) | 4.97% (active) | -57.5% (active) | -54.8% (active) | 30.2% |  |  | 17.5% | -39.2% (active) | 15.2% | -3.16% (active) | -10.9% (active) | 11.1% | -5.75% (active) | 1.13% (active) | -19.8% (active)
7 | Cn1cc(-c2csc(-c3cn(C(=O)OC(C)(C)C)c4ccccc34)n2)c2cccnc21 | 52.4% | 13% | 57.7% | 61.7% |  | 64% | 62.1% | 79.2% | 66.3% | 72.3% | 87.6% | 73.7% | 102% | 77.5% | 58.7% | 79.7% | 56.8% | 50% | 
8 | CN1CCN(c2nc(-c3csc(-c4cccs4)n3)cc3ccccc23)CC1 | 7.33% (active) | -27.3% (active) | 54.5% | 28.8% | 39.8% | 43.7% | 33.6% | 68.9% | 39.7% | 68.3% | 71% | 59.8% | 79% | 31.4% | 39.6% | 10.5% | 30.7% | 9.46% (active) | 
9 | Cc1cccc2c1NC(=O)[C@@]21[C@H](C(=O)c2ccccc2)[C@]2(C(=O)Nc3ccccc32)[C@H]2CCCN21 | 9.8% [100 µM] (active) | 3.18% [100 µM] (active) | -25.4% [100 µM] (active) | 1.7% [100 µM] (active) |  | 31% [100 µM] | 22.5% [100 µM] | 46.4% [100 µM] | 18.1% [100 µM] | 30.6% [100 µM] | 10.3% [100 µM] | 30.5% [100 µM] | 39% [100 µM] | 5.91% [100 µM] (active) | 11.6% [100 µM] | 39.8% [100 µM] | 5.86% [100 µM] (active) | 12.3% [100 µM] | 
10 | Cc1ccc(/C=C(\C#N)c2cc3ccccc3n2C)cc1 | 10.3% | 17.1% | 19.4% |  | 36.1% |  | 20% | 65.4% | 75.7% | 48.4% | 39.5% | 56.8% | 99.3% | 42.9% | 34.4% | 10.4% | 13.9% | 21.6% | 
11 | CCCCN1CCCCn2c1nc1c2c(=O)n(C)c(=O)n1C | 108% | 102% | 94.1% | 95% | 108% |  | 101% | 117% | 91.9% | 105% | 102% | 93.1% | 103% | 107% | 95.5% | 96.3% | 113% | 96.6% | 99%
12 | CC(=O)OC[C@]12CC[C@@H](/C(C)=N/O)[C@@H]1[C@H]1CC[C@@H]3[C@@]4(C)CCCNC(C)(C)[C@@H]4CC[C@@]3(C)[C@]1(C)CC2 | 60.1% | 59.6% | 63.9% | 68.7% | 42.5% | 51.3% | 66.5% | 86% | 94.5% | 84.6% | 75.3% | 61.2% | 82.4% | 88% | 36.7% | 59.3% | 52.1% | 35.6% | 
13 | CN(C)CCCCC(C(=O)CBr)(c1ccccc1)c1ccccc1 | -33.9% (active) | 8.94% (active) | 46% | 41.5% | 51.6% | 35% |  | 23.6% | 53.8% | 48.8% | 20.8% | -56.1% (active) | -47.6% (active) | -65.4% (active) | -23.5% (active) | 40.2% | 5.74% (active) | 0.308% (active) | -39% (active)
14 | CN1CCN(c2ccc3nc(-c4[nH]ncc4Nc4ncnc5c4OCCCN5)[nH]c3c2)CC1 | -64.7% (active) | -24.6% (active) | -93.1% (active) | -55.7% (active) | -58.5% (active) | -93.4% (active) | -74.9% (active) | -73.1% (active) | -56.1% (active) | -59.6% (active) | -59.5% (active) | -77.3% (active) | -62.7% (active) | -98.4% (active) | -86.2% (active) | -95.7% (active) | -25.7% (active) | -22.5% (active) | 
15 | COc1cc2ncnc(Nc3ccc(OCc4cccc(F)c4)c(Cl)c3)c2cc1NC(=O)C1CCCC1 | 80.2% | 82.3% | 69.2% | 91.8% | 63.3% | 95% |  | 90.1% | 86.2% | 37.6% | 85.2% | 30.5% | 18.4% | 47.6% | 55.9% | 20.8% | 92.6% | 84% | 
16 | Nc1ccc(Br)cn1 | 102% | 104% | 87.3% |  | 98.9% | 100% | 97.3% | 107% | 98.8% | 110% |  | 93.4% | 107% | 109% | 113% |  | 80.4% | 91.5% | 
17 | COC(=O)C(N)CSC(c1ccccc1)(c1ccccc1)c1ccccc1 (centres undefined) | 28% | 1.58% (active) | 31.4% | 23.3% | 25.1% | 23.9% | 54.3% | 49.5% |  |  | 39.9% | 52.6% | 49.5% | 57% |  | 34.1% | 13.7% | 8.4% (active) | 
18 | Cc1csc(Nc2nc(-c3ccc(Cl)cc3)nc(C(Cl)(Cl)Cl)n2)n1 | 84.1% | 63.1% | 89.4% | 72.8% | 74.1% | 93.1% | 83.2% | 92% | 112% | 76.6% | 94.1% | 84.8% | 100% | 49.5% | 78.1% | 85.2% | 90% | 84.4% | 
19 | COc1ccc(NC(=S)N/N=C/c2ccccc2SSCCC(=O)OC[C@H]2O[C@H](O)[C@H](O)[C@@H](O)[C@@H]2O)cc1 | 71.8% | 102% | 86.3% | 59.5% | 59.9% |  |  | 85.3% | 78.9% | 72.9% | 81.2% | 81.4% | 136% | 101% |  |  | 92.4% | 65.4% | 59.6%
20 | COC(=O)C(Cc1ccccc1)n1cc(COc2nc(Cl)nc(Nc3ccc(Cl)cc3)n2)nn1 (centres undefined) | 91% | 95.5% | 104% | 94.1% | 101% | 103% | 93.1% | 107% | 97.2% | 95.4% | 96.5% | 72.6% | 104% | 102% | 92.1% | 61.6% | 96.5% | 91.3% | 
